IL1B secr inh = qHTS for Inhibitors of Inflammasome Signaling: IL-1-beta AlphaLISA Primary Screen; THP-1 LPS/ATP IL-1B secretion, AlphaLISA, 16 h; stronger effect = lower value; activity change, % at 57.5 µM; 360,000 compounds, 4.7% hits; in the data active means activity change below about -50%; inconclusive means mostly about -30% to -49%; further: on the % scale 0 is the no-effect control and ±100 the full control effect
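THP-1 cells pretreated 1 hr with compounds (up to 57.5 uM final), then stimulated with LPS (250 ng/mL final) plus ATP (1.25 mM final); secreted IL-1B measured by AlphaLISA after 16 hr, decreased signal indicating inhibition.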
ATXN viability = Viability Counterscreen for Primary qHTS for Inhibitors of ATXN expression; 400,000 compounds, 0.49% hits; Potency, µM (series often up to 56.7 µM), hits mostly cytotoxic; S2 cells (HEK-293 line with an ATXN2-luciferase reporter) viability, CellTiter-Fluor protease fluorescence, 24 h; AID 651635, 2014; further: potency means the concentration at half of the fitted maximal effect; nearly all actives have a fitted effect of over 40% in size
D3 ag = qHTS of D3 Dopamine Receptor Agonist: qHTS; D(3) dopamine receptor (Homo sapiens), P35462; D3R DiscoveRx beta-arrestin cells, luminescence, 90 min; max activation, %; 410,000 compounds, 0.58% hits; in the data active means max activation above about 30%; further: 0% is about no effect
Target sequence (P35462 whole entry, looked up): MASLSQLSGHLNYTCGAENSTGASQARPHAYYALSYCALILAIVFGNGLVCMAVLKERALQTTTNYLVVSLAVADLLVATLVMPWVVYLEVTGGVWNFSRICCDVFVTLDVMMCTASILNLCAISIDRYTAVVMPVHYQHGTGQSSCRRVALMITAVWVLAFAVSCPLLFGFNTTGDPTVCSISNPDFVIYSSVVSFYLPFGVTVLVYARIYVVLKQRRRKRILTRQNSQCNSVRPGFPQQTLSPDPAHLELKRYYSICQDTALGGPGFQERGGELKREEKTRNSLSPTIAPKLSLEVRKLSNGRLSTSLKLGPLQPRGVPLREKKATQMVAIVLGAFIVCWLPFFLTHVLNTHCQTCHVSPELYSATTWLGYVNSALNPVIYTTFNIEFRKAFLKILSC
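Agonist mode: compounds and dopamine controls were applied to plated cells for 90 min at 37 degrees C after an overnight attachment at 1500 cells/well. Luminescent read-out followed 30 - 60 minutes at room temperature with DiscoveRx detection reagent.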
a7 integrin act = qHTS for Activators of Integrin-Mediated Alleviation for Muscular Dystrophy; alpha7betagal myoblasts, beta-gal FDG fluorescence, 48 h; Potency, µM (doses to about 38.3 µM), for inactives: top-dose activation, most hits filed as activators; 350,000 compounds, 0.064% hits; AID 624291, 2012;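 further: potency means the concentration at half of the fitted maximal effect; 100% = response of the positive control SU9516; nearly all actives have a fitted effect of over 60% in size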
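Alpha7betagal+/- myoblasts (passage 13) were plated 16-24 hr, then exposed to compounds (1:260 dilution of DMSO stock) for 48 hours at 37C. After MPER lysis, β-galactosidase reporter activity was read as FDG fluorescence (ex 480/em 540) after 30 minutes.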
DRD3 antagonist = qHTS of D3 Dopamine Receptor Antagonist: qHTS | D3R cells, DiscoveRx beta-arrestin luminescence, antagonist mode; stronger effect = lower value | max response, negative = inhibition, % | 360,000 compounds, 2.5% hits; in the data active means max response below about -50%; inconclusive means no clear call, values can overlap the other calls; further: on the % scale 0 is the no-effect control and ±100 the full control effect
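Cells plated overnight at 1500 cells/well, then exposed to library compounds with dopamine controls for 90 minutes at 37 degrees C. DiscoveRx reagent added for 30–60 minutes at room temperature; luminescence read, quantitative HTS format.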
ATXN2 expr inh = Primary qHTS for Inhibitors of ATXN expression; Potency, µM (titrated, usually from 57 µM), for the others: at the top dose activity change, negative = inhibition, hits mostly inhibitors; 360,000 compounds, 0.72% hits; AID 1745845, 2022; HEK-293 ATXN2-luciferase reporter, luminescence, 24 h; further: potency means the concentration at half of the fitted maximal effect; on the % scale 0 is the no-effect control and ±100 the full control effect; nearly all actives have a fitted effect of over 55% in size
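ATXN2-luciferase reporter cells (luciferase flanked by upstream and downstream ATXN2 gene portions) were treated 24 h at 37 °C with compounds at up to 57 uM. SteadyGlo luminescence gave expression; GF-AFC fluorescence gave viability.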
* = called active by the depositor; i = inactive; ? = inconclusive; nt = not tested or not shown. A selection: hits, their analogues and other compounds. The true share with any hit is near 7%. Unless noted, the call rests on the fitted dose curve; in most records, active means well fitted curve in the direction sought with a large enough effect; inconclusive means small, poorly fitted or top-dose-only effect, or another doubt; inactive means no such curve, though single readings can be large; an effect the other way counts as inactive or inconclusive.

SMILES	IL1B secr inh	ATXN viability	D3 ag	a7 integrin act	DRD3 antagonist	ATXN2 expr inh
Cc1csc(CN(C)C(=O)c2cn(Cc3cccc4ccccc34)nn2)n1	i	i	-2.2	-1.8%	-12.1	16.7%
O=C(Cc1cc(=O)[nH][nH]1)N/N=C/C=C/c1ccccc1	?	i	-10.4	-40.9%	48.6	-9.5%
CC1CCC(NC(=O)c2cccc(S(=O)(=O)NCc3ccccc3)c2)CC1 (centres undefined)	-16.0	i	-10.1	24.2%	-16.0	0.0%
COc1ccc2o/c(=N/NC(=O)c3cccs3)c(C(N)=O)cc2c1	-61.7*	i	-2.7	-0.9%	10.2	27.9%
O=C(CN(Cc1ccccc1)C1=NCCS1)c1ccc(Cl)cc1	-6.9	i	-12.4	-20.0%	-63.6*	-25.1%
Cc1ccc(/C(O)=C2/C(=O)C(=O)OC2c2ccc(Cl)cc2)cc1 (centres undefined)	?	i	-10.2	5.5%	-19.1	-6.7%
COc1ccc(C)cc1S(=O)(=O)N1CCN(C(=O)c2ncoc2-c2cccc(F)c2)CC1	0.0	i	2.5	-1.7%	-4.4	-11.6%
CN1CCN(CCCNC(=O)c2ccc(/C=C3\Sc4ccccc4N(Cc4ccc(F)cc4)C3=O)cc2)CC1	-76.5*	?	-21.2	-53.5%	-16.5	nt
CC(=O)C1CCC2C3CC=C4CC(SC(=N)N)CCC4(C)C3CCC12C (centres undefined)	-102.7*	nt	13.4	-53.9%	19.1	?
COc1ccc(CC(N)c2csc(NC(=O)CCc3ccccc3)n2)cc1 (centres undefined)	?	i	-2.9	nt	-17.0	?
CCOc1ccc(-c2ccc(SCC(=O)Nc3nnc(C)s3)nn2)cc1	-11.6	i	6.2	2.8%	7.0	30.0%
COc1ccc(Cl)cc1C(=O)OCC(=O)NC1CCCC(C)C1C (centres undefined)	-0.9	i	2.1	21.1%	0.5	0.3%
COc1cc(OC)c(OC)cc1CN1CCCC(C(=O)c2ccc3c(c2)OCO3)C1 (centres undefined)	2.6	i	-17.5	-15.9%	-93.2*	-9.1%
COC(=O)c1ccc(CNC(=O)CCc2c[nH]c3ccccc23)cc1	10.7	i	-6.8	-31.0%	-7.6	4.8%
CCOc1ccc(CNC(=O)C2CCCCN2S(=O)(=O)c2ccc(F)cc2)cc1OC (centres undefined)	nt	i	1.1	nt	nt	7.8%
CSCCC(NS(=O)(=O)c1ccc(Cl)cc1)C(=O)OCC(=O)c1c(C)[nH]c2ccccc12 (centres undefined)	-85.8*	i	5.4	-20.3%	8.2	-5.2%
N#CC(C#N)=C1C=CC=CN1/C(=C\c1ccco1)C(=O)c1ccc(Cl)cc1	-100.7*	?	-6.0	-62.1%	-108.1*	?
O=C1C(Cl)=C(Nc2ccc3cn[nH]c3c2)C(=O)c2ccccc21	-99.2*	14.1µM*	-10.9	-60.3%	-119.7*	20µM*
COc1cccc(C2NC(C)(C(=O)O)C3C(=O)N(C(C)C)C(=O)C23)c1O (centres undefined)	16.1	i	3.9	10.8%	-53.2*	-0.7%
CCc1ccc2nc(N3CCC(C(=O)O)CC3)sc2c1	nt	i	1.2	nt	nt	14.1µM*
O=C(c1ccc(F)cc1)N1CCC(c2nc3ccccc3o2)CC1	nt	nt	11.6	nt	nt	nt
CCOc1ccc(C(=O)c2cn(Cc3ccc(Cl)cc3)c3cc(OC)c(OC)cc3c2=O)cc1	nt	15.8µM*	-10.1	nt	nt	-6.8%
COc1cc(C2Nc3cccc4cccc(c34)N2)cc(OC)c1O	-90.2*	?	-5.3	-55.8%	-8.2	2.9%
N#CC(C#N)=C1C=CC=CN1/C(=C\c1ccco1)C(=O)c1ccc(-c2ccccc2)cc1	-66.8*	?	-10.6	-46.8%	-91.9*	?
CCC(C)NCCOc1ccccc1C (centres undefined)	-4.7	i	-33.8	19.7%	-67.5*	-9.3%
SMILES	IL1B secr inh	ATXN viability	D3 ag	a7 integrin act	DRD3 antagonist	ATXN2 expr inh
CCCCC(=O)N1c2ccccc2C(C)(c2ccccc2)CC1(C)C (centres undefined)	nt	i	8.0	nt	nt	-3.1%
CCCCn1c(NC(=O)CC)c(C#N)c2nc3ccccc3nc21	15.4	i	3.7	-3.6%	7.6	-6.8%
Cc1nc(-c2ccc(Cl)cc2)sc1C1(C)CC(c2ccccc2)=NO1 (centres undefined)	-7.0	i	-1.7	34.2%	1.7	46.1%
ON=C1CCC2CCCCC2C1 (centres undefined)	-14.5	i	0.5	-18.2%	0.0	nt
CCOC(=O)C1(C)CCN1C(=O)c1cc(C)oc1C (centres undefined)	-8.7	i	2.2	nt	0.0	-3.5%
COc1ccc([N+](=O)[O-])cc1NC(=O)C(C)OC(=O)CN1C(=O)C2CC=CCC2C1=O (centres undefined)	-62.9*	nt	-3.2	?	-0.8	-21.6%
CCc1ccc(CN(C)C(=O)CCc2nc3ccccc3n(-c3ccc(OC)cc3)c2=O)cc1	-56.4*	i	2.7	-46.6%	15.1	-14.6%
C=CCN(c1ccccc1OC)S(=O)(=O)c1cccc(C(=O)OCC(=O)c2c[nH]c3ccccc23)c1	-1.6	?	6.3	-37.2%	4.0	-18.7%
COc1ccc(NC(=O)C2CCN(Cc3cnn(-c4ccccc4)c3-n3cccc3)CC2)cc1OC	?	i	-15.6	-25.3%	-73.3*	-5.0%
CCN(c1ccccc1)S(=O)(=O)c1ccc(OC)c(NS(=O)(=O)c2cccs2)c1	13.5	i	-0.8	-21.2%	1.3	nt
Cc1c(Cl)cccc1NC(=S)NCCc1ccc(F)cc1	-82.2*	i	-5.8	-25.3%	-14.5	-10.0%
COc1cccc(C(=O)N(Cc2ccccc2)Cc2cc3cc4c(cc3[nH]c2=O)OCCO4)c1	-11.0	i	33.4*	-13.9%	32.3	-13.2%
Cc1nnsc1C(=O)Nc1ccc(S(=O)(=O)N2CCC(C)CC2)cc1	-54.5*	i	2.9	-16.5%	-1.2	-12.9%
C[C@@H]1CCCCO[C@H](CN(C)Cc2ccc(C(F)(F)F)cc2)[C@H](C)CN([C@@H](C)CO)C(=O)c2cc(NC(=O)Cc3ccccc3)ccc2O1	-13.7	12.6µM*	-7.6	-57.8%	-28.2	0.0%
CCN(CC)CCN1C(=O)C2C(C(=O)Nc3cccc(SC)c3)C3C=CC2(O3)C1C(=O)NC1CCCC(C)C1C (centres undefined)	-29.1	i	-8.8	-56.2%	-10.2	-1.7%
O=C(O)CCC(=O)N1CCc2cc(S(=O)(=O)N(CCc3ccccc3)Cc3ccccc3)ccc21	5.4	i	-0.6	-29.3%	13.3	0.3%

Source: PubChem (National Center for Advancing Translational Sciences (NCATS))
